Laboratory results as given in PubChem BioAssay AID504847 (National Center for Advancing Translational Sciences (NCATS), 2011).
Several values for one entry are separate records, joined by “and”; a condition that tells them apart may be missing. Equal entries are not always repeated. Among all 400,000 compounds or so, about 3,700 (0.93%) were called active. Not shown: some 3% with an inconclusive outcome. The sample holds actives, similar compounds and a random draw of the others, so the mix is not that of the screen. Calls come from the whole dose curve; as a rule, active = well fitted inhibition curve with a large enough effect; inconclusive = small, poorly fitted or top-dose-only effect, or another doubt; inactive = no such curve, though single readings can be large or run the other way.

Target: Vitamin D3 receptor (Homo sapiens) (UniProt P11473)
Assay: Inhibitors of the vitamin D receptor (VDR): qHTS
Conditions: VDR-SRC2-3 peptide fluorescence polarization, 2 h; max response, negative = inhibition: active compounds read low
Outline: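 Two reagent solutions held at 4 deg C in the dark were dispensed, compounds pinned at 23 nl, and the mixture incubated 2 h at room temperature. Read-out: fluorescence polarization of VDR–SRC2-3 peptide binding.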
% is set by controls: 0 for no effect and ±100 for the full control effect; potency is the fitted concentration of half-maximal effect.

Sequence of Vitamin D3 receptor (Homo sapiens) (P11473 whole entry, looked up): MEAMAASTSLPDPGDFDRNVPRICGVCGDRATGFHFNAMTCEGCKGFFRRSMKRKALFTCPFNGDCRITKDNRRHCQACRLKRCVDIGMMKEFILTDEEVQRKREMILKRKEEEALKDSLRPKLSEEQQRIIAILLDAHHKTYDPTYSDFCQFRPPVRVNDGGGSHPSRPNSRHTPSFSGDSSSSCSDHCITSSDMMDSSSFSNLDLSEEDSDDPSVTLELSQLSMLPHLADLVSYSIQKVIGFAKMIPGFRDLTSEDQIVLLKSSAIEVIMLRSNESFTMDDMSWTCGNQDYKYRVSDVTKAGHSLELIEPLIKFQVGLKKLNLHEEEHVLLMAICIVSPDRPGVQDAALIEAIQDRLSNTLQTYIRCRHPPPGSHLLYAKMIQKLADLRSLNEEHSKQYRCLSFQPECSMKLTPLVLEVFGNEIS

Max response, negative = inhibition, inactive:
O=C(Nc1cccc(F)c1)c1cc(-c2ccco2)nc2ccccc12 -14.8%
COc1ccc(CCN=C2SCC(=O)N2Cc2ccccc2)cc1OC 3.18%
C=CCOC(=O)C(=C)C 10.1%
CCOc1ccc(C(=O)N2CCN(CCc3ccccn3)CC2)cc1 -7.3%
CCOC(=O)c1cc(NC(=O)c2ccc(F)cc2)c(=O)n2c1oc1ccccc12 4.45%
COc1ccccc1CNC(=O)c1ccc(-n2c(C)cc3c2CCCC3)cc1 13.6%
COCCn1c(CCC(=O)Nc2cc(C)ccc2C)nc2cccnc21 7.95%
CC(=O)c1c(C)oc2ccc(NS(=O)(=O)c3ccc(C(=O)O)cc3)cc12 11.8%
CCOC(=O)c1c(C)oc2nc(C)nc(N3CCN(c4ccc(OC)cc4)CC3)c12 5.63%
CCN(CCCNC(=O)c1ccc(Sc2ccc(C)cc2)c(NC(C)=O)c1)c1cccc(C)c1 9.47%
CC(Nc1ccc(-c2nc(-c3ccco3)no2)cc1[N+](=O)[O-])c1ccccc1 (stereo not drawn) 0.644%
Cc1cc(C)cc(NS(=O)(=O)c2cc3c(cc2C)NC(=O)CO3)c1 -6.49%
CC[C@]1([C@H]2O[C@@H]([C@@H]3O[C@](O)(CO)[C@@H](C)C[C@H]3C)C[C@H]2C)CC[C@@H]([C@]2(C)CC[C@@]3(C[C@@H](O)[C@@H](C)[C@@H]([C@H](C)[C@H](OC)[C@H](C)C(=O)O)O3)O2)O1 3.44%
Cc1cccc(-c2nc(SCc3ccc(Br)cc3)n3[nH]c(=O)cc3n2)c1 11.8%
COc1ccc(OC)c(NC(=O)C2CCN(S(=O)(=O)c3ccc(C)cc3)CC2)c1 29.3%
COc1cc(C(=O)NCCS(=O)(=O)N2CCN(c3ccccc3)CC2)cc(OC)c1OC 22.4%
FCOC(C(F)(F)F)C(F)(F)F 1.95%
CCN(CCCNC(=O)Cn1ncc2c([nH]c3ccccc32)c1=O)c1cccc(C)c1 2.86%
Cc1ccc(C)c(NC(=O)C2CCCN(S(=O)(=O)c3cn(C)cn3)C2)c1 (stereo not drawn) 2.5%
COc1ccc(S(=O)(=O)Nc2cccc3cccnc23)c(N)c1 -18.8%
O=C(CSc1nc(-c2ccccc2)cs1)Nc1cccc([N+](=O)[O-])c1 -15.3%
CC(=O)Oc1ccc(N(C(C)=O)S(=O)(=O)c2ccc3ccccc3c2)cc1Br 7.52%
C#CCOc1ccccc1/C=C1/C(=O)ON=C1C -13.5%
O=C(NC1CC(=O)N(c2ccc(F)cc2)C1)C1CCCCC1 (stereo not drawn) -2.82%
COc1cccc(Cn2c(=O)c(-c3ccccc3)nc3cnc(OC)nc32)c1 -7.36%
O=C(Nc1ccc(N2CCOCC2)cc1)c1ccc(-c2ccccc2[N+](=O)[O-])o1 -16.6%
CC(=O)OCC(=O)[C@@]1(O)CCC2C3CCC4=CC(=O)CC[C@]4(C)C3C(=O)C[C@]21C (stereo partly drawn) -10.5%
O=C(Nc1ccc2nc(SCCOc3ccccc3Cl)sc2c1)c1ccco1 5.06%
Cc1ccc2nc(NC(=O)c3nc(SCc4ccccc4F)ncc3Cl)sc2c1 1.04%
C=C(C)C1CC=C(CO)CC1 (stereo not drawn) 1.87%
O=C(O)CSc1ccc(S(=O)(=O)N2CCCC2)cn1 10.8%
CCOC(=O)c1cc2c(=O)n3ccccc3nc2n(CC2CCCO2)c1=NC(=O)c1ccc(C(C)(C)C)cc1 (stereo not drawn) -4.97%
CCOc1ccc(NC(=O)CSc2nnc3c(n2)[nH]c2ccc(S(=O)(=O)N4CCOCC4)cc23)cc1 3.89%
O=C(/C=C(O)/C=C/c1ccc(O)cc1)/C=C/c1ccc(O)cc1 -24.8%
Cc1ccccc1NC(=O)c1c(NC(=O)c2ccccc2F)sc2c1CCC(C)C2 (stereo not drawn) -12.5%
COc1ccc(-c2cc(C(=O)NC(C(=O)O)C(C)C)c(C)o2)cc1OC (stereo not drawn) -0.859%
Cc1ccc2nc(CNC(=O)c3ccccc3)[nH]c2c1 11.1%
COc1ccc(C(=O)NC(C)CCc2ccccc2)c(OC)c1 (stereo not drawn) -15.7%
CC(=O)OC1=C(C(C)=O)N(Cc2ccccc2)S(=O)(=O)c2ccccc21 8.35%
COc1cc(OC)c(C2C=C(C(=O)O)Nc3ncnn32)cc1OC (stereo not drawn) -29.8%
CCOC(=O)c1cccc(NS(=O)(=O)c2cc(-c3cnc(C)o3)ccc2OC)c1 1.33%
CCOC(=O)c1c(C)n(S(=O)(=O)c2ccc(C)cc2C)c2ccc(NS(=O)(=O)c3ccc(C)cc3C)cc12 -7.13%
O=C(NCc1ccccc1)c1cc(-c2cccc(Cl)c2)on1 -16.6%
Oc1c(C(c2ccccc2Cl)N2CCOCC2)sc2nc(-c3ccco3)nn12 (stereo not drawn) 10.6%
CCOc1cccc(CC(=O)N2CCc3c([nH]c4ccccc34)C2c2ccc(OC)cc2)c1OCC (stereo not drawn) 11.9%
Cn1c(=O)[nH]c(=O)c2c1nc(NCCc1ccccc1)n2Cc1ccc(F)cc1 -22.7%
C=C(C(C)=O)C(O)c1cccs1 (stereo not drawn) -7.76%
CCOc1ccc2nc(N3CCCC(C(=O)Nc4cc(C)ccc4C)C3)sc2c1 (stereo not drawn) 5.91%
CCOc1ccc(NC(=O)c2ncoc2-c2ccco2)cc1 3.68%
Cc1cn([C@H]2CC(F)[C@@H](CO)O2)c(=O)[nH]c1=O (stereo partly drawn) -2.1%
Cc1ccc(SCC(=O)N2CCN(c3ccc(F)cc3)CC2)cc1 9.21%
COc1cc2c(cc1OC)[C@@H](Cc1cc(OC)c(OC)c(OC)c1)[N+](C)(CCCOC(=O)CC/C=C/CCC(=O)OCCC[N+]1(C)CCc3cc(OC)c(OC)cc3[C@H]1Cc1cc(OC)c(OC)c(OC)c1)CC2 (stereo partly drawn) 3.39%
CCCCCCCCCCCCCCCCO 0.1% and 6.37%
CCOc1ccc(CC(=O)NCCc2csc3nc(-c4ccccc4F)nn23)cc1 13.3%
Cc1ccc(-n2c(SCC(=O)c3ccccc3)nc3c([nH]c4ccccc43)c2=O)cc1 23.5%
CC1OC(OCC2OC(Oc3c(-c4ccc(O)c(O)c4)oc4cc(O)cc(O)c4c3=O)C(O)C(O)C2O)[C@@H](O)C(O)C1O (stereo partly drawn) -0.0788%
O=C(Nc1cccc([N+](=O)[O-])c1)N1CCc2ccccc2C1 5.4%
Cc1[nH]c(=O)c(C(=O)/C=C/c2ccccc2)c2c1CCCC2 -23.7%
COC(=O)c1ccc(NC(=O)CSc2n[nH]c(-c3ccccc3)n2)cc1 9.27%
Cc1cccc(-n2ccnc2SCC(=O)Nc2cccc3ccccc23)c1C 21%
Cc1ccc(NC(=O)CSc2nc3c([nH]c4ccccc43)c(=O)n2-c2ccccc2)c(C)c1 3.26%
CCc1cc2c(cc3c(=O)n(CC(=O)NCc4cccc(Cl)c4)nc(CC)n32)s1 -17.2%
COc1ccccc1Nc1nc(N)nc(N)c1S(=O)(=O)c1ccccc1 15.2%
CCC(=O)N1CCc2cc(S(=O)(=O)NC(C(=O)NCCc3ccc(C)cc3)C(C)C)ccc21 (stereo not drawn) -2.72%
Cc1c(-c2nsc(NC(=O)c3cccc(Cl)c3)n2)nnn1-c1ccccc1C(F)(F)F 1.99%
C=CCNC(=O)c1ccc2nc(-c3ccco3)c(-c3ccco3)nc2c1 -28.3%
CCCn1c2ccccc2c2cnn(CC(=O)NCCCOC(C)C)c(=O)c21 4.17%
CCOC(=O)c1ccc(CN(Cc2ccccc2)S(=O)(=O)c2ccc(Cl)cc2)cc1 9.71%
COc1ccc(Cc2nc3ccc(C(=O)NCc4ccc(OC)cc4OC)cc3o2)cc1 0.0782%
CCCCc1nnc(NC(=O)CSc2nc(C)cc(=O)[nH]2)s1 -6.96%

Potency, active:
Cc1ccc(-n2c(N)c(C(=O)N3CCOCC3)sc2=S)c(C)c1 79.4 µM
CCOc1ccc(C(=O)CCN2CCOCC2)cc1 50.1 µM
Cc1cc(C)cc(Oc2nc3c(C)cccn3c(=O)c2/C=C(\C#N)C(=O)NC2CCS(=O)(=O)C2)c1 (stereo not drawn) 20 µM
Cc1ccc(O)c(NC(=O)CCS(=O)(=O)c2nc(-c3ccc4c(c3)OCO4)cc(C(F)(F)F)n2)c1 50.1 µM
Cc1ccc(CSCC2Nc3ccc(C(=O)N4CCN(c5ccc(F)cc5)CC4)cc3NC2=O)cc1 (stereo not drawn) 79.4 µM
CCOC(=O)c1c(NC(=O)COc2cc(C)ccc2C(C)C)sc(C)c1C 39.8 µM
N#Cc1c(N2CCCCC2)nc(N)c2c(N)nc(SCC(=O)O)cc12 50.1 µM
CCOC(=O)C1=NO[C@@]2(C=C(Br)C(=O)[C@H]3O[C@H]32)C1 11.2 µM
Cc1cc(C)cc(C(=O)NC2C(=O)N3C(C(=O)O)=C(CSc4nnc(C)s4)CSC23)c1 (stereo not drawn) 79.4 µM
COc1ccc(-c2cc(C(=O)NC(Cc3c[nH]c4ccccc34)C(=O)O)c(C)o2)cc1OC (stereo not drawn) 44.7 µM
CCOc1ccc(-n2c(N)c(C(=O)NCC3CCCO3)sc2=S)cc1 (stereo not drawn) 79.4 µM
FC(F)(F)c1ccccc1-c1nc(-n2ccnc2)c2ccccc2n1 50.1 µM
O=C(NC1=CC(=O)c2ccccc2C1=O)c1ccccc1 11.2 µM
Cc1ccc(Cn2c(=O)n(CCCC(=O)NCc3ccccc3Cl)c(=O)c3ccccc32)cc1 89.1 µM
O=S(=O)(O)c1cc2onnc2c2ccccc12 17.8 µM
Fc1ccc(Nc2nnns2)cc1 79.4 µM
Cc1ccccc1NC(=O)CSC(=O)c1ccccc1 79.4 µM
O=C(/C(=C/c1cccc(Cl)c1)c1nc2ccccc2[nH]1)c1ccccc1 79.4 µM
